Of roughly 7,900 targets only a part is listed; those with a hit were picked by preference. About 0.6% of all pairs of compound and target were hits.
Key:
Assay in all cases: log2 fold change, soluble protein after heating vs DMSO (PISA); higher = thermal stabilisation; K562 cells, 10 uM, 30 min; active = over 0.2 and 3.5 SD of the protein, either way, in both replicates (recomputed)
[1] = compound: COC1=CC=C(C=C1)CN2C=CC3=C2C=C(C=C3)C(=O)NO
Summary of the method: (§1)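 Aliquots of K562 cells (2×10^6 cells/mL) treated with 10 μM compound for 30 min were heated for 3 min over 48°C-58°C. After pooling and extraction in PBS with 0.5% NP-40 at 4°C, soluble protein from a 21,000xg, 90 min spin was quantified by TMTpro 16plex LC-MS/MS with channel sums equalised. Thermal stability is expressed against control samples, from duplicates, as a log2 fold change.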

[2] = compound: CON(C)C(=O)N1N=C(c2cc(F)ccc2F)S[C@@]1(CCCN)c1ccccc1 [filanesib]
Summary of the method: as §1

[3] = compound: CO[C@H]1C[C@@H]2CC[C@@H](C)[C@@](O)(O2)C(=O)C(=O)N2CCCC[C@H]2C(=O)O[C@H]([C@H](C)C[C@@H]2CC[C@H](n3cnnn3)[C@H](OC)C2)CC(=O)[C@H](C)/C=C(\C)[C@@H](O)[C@@H](OC)C(=O)[C@H](C)C[C@H](C)/C=C/C=C/C=C/1C [zotarolimus]
Summary of the method: as §1

[4] = compound: COc1cc(C(=O)O)ccc1NC(=O)[C@@H]1N[C@@H](CC(C)(C)C)[C@](C#N)(c2ccc(Cl)cc2F)[C@H]1c1cccc(Cl)c1F [idasanutlin]
Summary of the method: as §1

[5] = compound: COc1cc(Nc2ncc3c(n2)-c2ccc(Cl)cc2C(c2c(F)cccc2OC)=NC3)ccc1C(=O)O [alisertib]
Summary of the method: as §1

[6] = compound: COc1cc2nc(-c3cc(F)ccc3O)nc(N[C@@H]3CNC[C@H]3C(C)(C)O)c2cc1OC
Summary of the method: as §1

[7] = compound: COc1cc2ncnc(Nc3ccc(F)c(Cl)c3)c2cc1OCCCN1CCOCC1 [gefitinib]
Summary of the method: as §1

[8] = compound: COc1cccc2cc(-c3nc([C@H]4CC[C@H](C(=O)O)CC4)n4ncnc(N)c34)[nH]c12
Summary of the method: as §1

[9] = compound: CS(=O)(=O)CCNCc1ccc(-c2ccc3ncnc(Nc4ccc(OCc5cccc(F)c5)c(Cl)c4)c3c2)o1 [lapatinib]
Summary of the method: as §1

[10] = compound: CS(=O)(=O)N1CCN(Cc2cc3nc(-c4cccc5[nH]ncc45)nc(N4CCOCC4)c3s2)CC1 [pictilisib]
Summary of the method: as §1

[11] = compound: CS(=O)(=O)c1ccc(-c2cnc(N)c(C(=O)Nc3ccccc3)n2)cc1
Summary of the method: as §1

[12] = compound: C[C@@H](Oc1cc(-c2cnn(C3CCNCC3)c2)cnc1N)c1c(Cl)ccc(F)c1Cl [crizotinib]
Summary of the method: as §1

[13] = compound: C[C@@H]1COCCN1C2=NC(=NC(=C2)C3(CC3)S(=O)(=O)C)C4=C5C=CNC5=CC=C4
Summary of the method: as §1

[14] = compound: C[C@H](C1=CC=C(C=C1)C(=O)NC2=C3C=CNC3=NC=C2)N
Summary of the method: as §1

[15] = compound: C[C@H](Nc1ncnc2nc[nH]c12)c1cc2cccc(Cl)c2c(=O)n1-c1ccccc1 [duvelisib]
Summary of the method: as §1

[16] = compound: Cc1cc(Nc2cc(CN3CCOCC3)c3nc(C)c(Cc4ccc(Cl)cc4F)n3n2)n[nH]1 [gandotinib]
Summary of the method: as §1

[17] = compound: Cc1cc(Nc2cc(N3CCN(C)CC3)nc(Sc3ccc(NC(=O)C4CC4)cc3)n2)n[nH]1 [tozasertib]
Summary of the method: as §1

[18] = compound: Cc1cc(SCc2sc(-c3ccc(C(F)(F)F)cc3)nc2C)ccc1OCC(=O)O
Summary of the method: as §1

[19] = compound: Cc1ccc(-n2nc(C(C)(C)C)cc2NC(=O)Nc2ccc(OCCN3CCOCC3)c3ccccc23)cc1 [doramapimod]
Summary of the method: as §1

[20] = compound: Cc1ccc(C(=O)N(CCCN)[C@@H](c2nc3cc(Cl)ccc3c(=O)n2Cc2ccccc2)C(C)C)cc1 [ispinesib]
Summary of the method: as §1

Measured: log2 fold change

TXNIP (UniProt Q9H3M7)
Sequence of UniProt Q9H3M7 (Q9H3M7 whole entry, looked up): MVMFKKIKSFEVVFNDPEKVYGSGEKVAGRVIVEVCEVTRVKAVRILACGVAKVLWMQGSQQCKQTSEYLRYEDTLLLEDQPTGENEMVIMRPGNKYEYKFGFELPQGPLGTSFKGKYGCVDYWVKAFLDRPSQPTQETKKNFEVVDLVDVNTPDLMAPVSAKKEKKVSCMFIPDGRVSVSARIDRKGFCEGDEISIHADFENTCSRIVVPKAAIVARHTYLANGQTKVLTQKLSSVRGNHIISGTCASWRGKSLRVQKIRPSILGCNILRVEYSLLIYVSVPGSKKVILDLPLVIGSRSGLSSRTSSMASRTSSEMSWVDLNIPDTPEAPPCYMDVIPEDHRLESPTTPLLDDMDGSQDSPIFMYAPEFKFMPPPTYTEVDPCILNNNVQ
inactive: [1] -0.013 | [2] -0.148 | [3] 0.172 | [4] 0.035 | [5] -0.198 | [6] -0.074 | [7] 0.002 | [8] -0.119 | [9] 0.228 | [10] 0.142 | [11] 0.05 | [12] -0.36 | [13] -0.103 | [14] -0.188 | [15] 0.03 | [16] -0.068 | [17] -0.06 | [18] 0.01 | [19] 0.113 | [20] -0.087

TMEM263 (UniProt Q8WUH6)
inactive: [1] -0.096 | [3] -0.038 | [4] -0.09 | [5] -0.043 | [7] -0.042 | [8] 0.065 | [9] -0.045 | [10] -0.208 | [11] 0.03 | [13] -0.029 | [14] 0.018 | [15] -0.007 | [16] -0.385 | [17] -0.019 | [18] 0.046 | [19] -0.075
active: [2] -0.654 | [6] -0.789 | [12] -0.717 | [20] -0.936

UBE2E3 (UniProt Q969T4)
Sequence of UniProt Q969T4 (Q969T4 whole entry, looked up): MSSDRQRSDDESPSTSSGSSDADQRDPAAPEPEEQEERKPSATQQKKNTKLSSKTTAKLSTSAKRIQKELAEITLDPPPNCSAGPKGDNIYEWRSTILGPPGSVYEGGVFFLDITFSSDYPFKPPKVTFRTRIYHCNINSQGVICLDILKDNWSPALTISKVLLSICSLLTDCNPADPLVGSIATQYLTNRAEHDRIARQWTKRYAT
inactive: [1] -0.077 | [2] -0.046 | [3] -0.013 | [4] -0.075 | [5] -0.045 | [6] 0.108 | [7] -0.076 | [8] 0.022 | [9] -0.021 | [10] 0.089 | [11] 0.008 | [12] 0 | [13] 0.219 | [14] 0.008 | [15] 0.025 | [16] -0.052 | [17] 0.061 | [18] 0.034 | [19] 0.03 | [20] -0.005

TOM1 isoform 2 (UniProt O60784)
inactive: [1] -0.118 | [2] -0.031 | [3] -0.001 | [4] 0.056 | [5] -0.002 | [6] -0.039 | [7] -0.031 | [8] 0 | [9] 0.014 | [10] -0.154 | [11] 0.146 | [12] -0.002 | [13] 0.035 | [14] -0.096 | [15] 0.043 | [16] 0.101 | [17] 0.013 | [18] 0.023 | [19] -0.078 | [20] -0.043

UBE4B isoform 4 (UniProt O95155)
Sequence of UniProt O95155 (O95155 whole entry, looked up): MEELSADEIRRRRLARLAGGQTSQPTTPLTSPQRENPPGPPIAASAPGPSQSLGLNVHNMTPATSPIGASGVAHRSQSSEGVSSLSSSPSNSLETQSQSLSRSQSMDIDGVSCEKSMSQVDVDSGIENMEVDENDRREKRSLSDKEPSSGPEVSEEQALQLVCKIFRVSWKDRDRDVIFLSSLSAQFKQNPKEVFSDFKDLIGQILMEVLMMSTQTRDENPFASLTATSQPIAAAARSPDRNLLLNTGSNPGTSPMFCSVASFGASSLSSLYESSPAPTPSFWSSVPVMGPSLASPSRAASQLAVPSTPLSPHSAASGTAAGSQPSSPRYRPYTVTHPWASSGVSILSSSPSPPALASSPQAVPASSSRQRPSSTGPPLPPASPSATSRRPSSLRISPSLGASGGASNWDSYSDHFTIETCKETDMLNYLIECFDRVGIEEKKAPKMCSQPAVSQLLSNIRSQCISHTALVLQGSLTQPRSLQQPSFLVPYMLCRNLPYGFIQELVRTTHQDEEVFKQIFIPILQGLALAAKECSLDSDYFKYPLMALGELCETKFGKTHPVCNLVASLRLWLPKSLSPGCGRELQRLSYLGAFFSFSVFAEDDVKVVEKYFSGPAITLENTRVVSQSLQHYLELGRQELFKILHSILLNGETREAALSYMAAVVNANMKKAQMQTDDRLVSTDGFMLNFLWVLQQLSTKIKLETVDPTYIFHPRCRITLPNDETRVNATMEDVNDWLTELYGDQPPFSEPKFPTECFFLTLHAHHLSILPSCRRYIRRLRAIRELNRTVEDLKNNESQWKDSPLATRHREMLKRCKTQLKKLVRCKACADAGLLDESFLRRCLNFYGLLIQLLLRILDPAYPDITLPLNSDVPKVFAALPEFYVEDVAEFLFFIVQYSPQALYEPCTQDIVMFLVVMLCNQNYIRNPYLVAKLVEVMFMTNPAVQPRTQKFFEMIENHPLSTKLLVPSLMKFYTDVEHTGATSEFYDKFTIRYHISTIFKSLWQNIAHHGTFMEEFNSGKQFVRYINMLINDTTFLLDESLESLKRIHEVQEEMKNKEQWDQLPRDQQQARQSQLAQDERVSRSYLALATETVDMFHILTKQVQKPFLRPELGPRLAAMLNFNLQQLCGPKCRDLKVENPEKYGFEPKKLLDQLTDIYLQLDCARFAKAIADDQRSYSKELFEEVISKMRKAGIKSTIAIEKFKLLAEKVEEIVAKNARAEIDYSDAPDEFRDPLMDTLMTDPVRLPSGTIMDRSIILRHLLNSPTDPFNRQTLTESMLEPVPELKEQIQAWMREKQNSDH
inactive: [1] 0.04 | [2] -0.009 | [3] -0.008 | [4] -0.031 | [5] -0.035 | [6] 0.021 | [7] -0.048 | [8] 0.021 | [9] -0.01 | [10] 0.063 | [11] 0.016 | [12] -0.013 | [13] 0.012 | [14] -0.015 | [15] 0.012 | [16] -0.048 | [17] 0.035 | [18] 0.019 | [19] -0.048 | [20] 0

TUBAL3 (UniProt A6NHL2)
Sequence of UniProt A6NHL2 (A6NHL2 whole entry, looked up): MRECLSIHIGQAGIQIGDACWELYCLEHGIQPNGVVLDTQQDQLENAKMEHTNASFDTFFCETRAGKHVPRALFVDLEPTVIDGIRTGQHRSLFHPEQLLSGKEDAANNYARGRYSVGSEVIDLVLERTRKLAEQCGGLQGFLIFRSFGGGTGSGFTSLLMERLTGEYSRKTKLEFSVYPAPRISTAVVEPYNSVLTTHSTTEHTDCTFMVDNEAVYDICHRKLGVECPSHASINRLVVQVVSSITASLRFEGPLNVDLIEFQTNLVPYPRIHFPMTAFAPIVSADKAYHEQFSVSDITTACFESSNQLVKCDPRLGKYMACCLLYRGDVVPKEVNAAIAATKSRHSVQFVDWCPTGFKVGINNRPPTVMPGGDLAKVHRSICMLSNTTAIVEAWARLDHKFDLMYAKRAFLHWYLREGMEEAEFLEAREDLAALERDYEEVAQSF
inactive: [1] -0.037 | [2] -0.058 | [3] -0.064 | [4] -0.218 | [5] 0.048 | [6] 0 | [7] -0.059 | [8] 0.015 | [9] 0.075 | [10] 0.052 | [11] -0.097 | [12] -0.128 | [13] 0.161 | [14] 0.02 | [15] 0.009 | [16] -0.165 | [17] 0 | [18] -0.02 | [19] 0.113 | [20] -0.108

USP24 (UniProt Q9UPU5)
inactive: [1] -0.03 | [2] -0.179 | [5] -0.008 | [6] 0.116 | [7] 0.099 | [9] 0.019 | [10] 0.258 | [11] 0.062 | [12] 0.204 | [14] 0.015 | [15] 0.219 | [16] -0.213 | [17] 0.045 | [18] -0.017 | [19] -0.041 | [20] 0.115
active: [3] 0.397 | [4] -0.342 | [8] 0.385 | [13] 0.396

TMTC3 (UniProt Q6ZXV5)
inactive: [1] -0.092 | [2] 0.01 | [3] 0.006 | [4] -0.03 | [5] 0.105 | [6] -0.085 | [7] -0.007 | [8] -0.041 | [9] 0.053 | [10] 0.032 | [11] 0.054 | [12] -0.088 | [13] -0.052 | [14] 0.072 | [15] -0.017 | [16] -0.039 | [17] -0.012 | [18] 0.038 | [19] 0.018 | [20] -0.188

UBE2J1 (UniProt Q9Y385)
Sequence of UniProt Q9Y385 (Q9Y385 whole entry, looked up): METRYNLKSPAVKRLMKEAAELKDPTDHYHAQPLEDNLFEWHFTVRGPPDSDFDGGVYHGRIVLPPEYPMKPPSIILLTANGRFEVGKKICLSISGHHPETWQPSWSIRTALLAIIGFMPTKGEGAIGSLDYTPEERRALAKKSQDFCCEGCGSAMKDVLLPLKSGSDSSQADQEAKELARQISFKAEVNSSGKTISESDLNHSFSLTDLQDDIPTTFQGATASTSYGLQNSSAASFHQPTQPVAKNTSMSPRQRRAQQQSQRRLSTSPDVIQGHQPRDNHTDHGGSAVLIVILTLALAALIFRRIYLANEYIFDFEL
inactive: [1] -0.209 | [2] 0.119 | [3] 0.046 | [4] -0.12 | [5] -0.259 | [6] 0.232 | [7] -0.035 | [8] 0.241 | [9] -0.064 | [10] -0.081 | [11] 0.06 | [12] -0.172 | [13] 0.026 | [14] -0.043 | [15] 0.179 | [16] -0.151 | [17] 0.026 | [18] -0.01 | [19] -0.26 | [20] -0.016

UPF3B (UniProt Q9BZI7)
Sequence of UniProt Q9BZI7 (Q9BZI7 whole entry, looked up): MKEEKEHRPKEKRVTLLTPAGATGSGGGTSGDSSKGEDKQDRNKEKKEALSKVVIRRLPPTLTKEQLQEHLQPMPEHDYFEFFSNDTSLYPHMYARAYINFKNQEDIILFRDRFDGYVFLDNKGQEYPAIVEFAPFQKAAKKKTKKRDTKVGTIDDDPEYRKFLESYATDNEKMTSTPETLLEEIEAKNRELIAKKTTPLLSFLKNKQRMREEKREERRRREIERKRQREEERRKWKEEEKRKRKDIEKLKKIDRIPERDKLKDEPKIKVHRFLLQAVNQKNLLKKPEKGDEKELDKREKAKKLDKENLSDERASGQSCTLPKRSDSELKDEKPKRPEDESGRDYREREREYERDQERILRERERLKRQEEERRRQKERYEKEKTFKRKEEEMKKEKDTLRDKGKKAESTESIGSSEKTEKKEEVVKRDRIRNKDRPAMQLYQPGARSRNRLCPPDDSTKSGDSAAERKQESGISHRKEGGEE
inactive: [1] -0.044 | [2] 0.26 | [3] -0.015 | [4] 0.209 | [5] -0.048 | [6] 0.187 | [7] 0.061 | [8] -0.114 | [9] 0.234 | [10] -0.058 | [11] 0 | [12] 0.091 | [13] -0.63 | [14] 0.542 | [15] -0.125 | [16] 0.452 | [17] 0.071 | [18] 0.064 | [19] 0.295 | [20] -0.222

TMEM9 (UniProt Q9P0T7)
Sequence of UniProt Q9P0T7 (Q9P0T7 whole entry, looked up): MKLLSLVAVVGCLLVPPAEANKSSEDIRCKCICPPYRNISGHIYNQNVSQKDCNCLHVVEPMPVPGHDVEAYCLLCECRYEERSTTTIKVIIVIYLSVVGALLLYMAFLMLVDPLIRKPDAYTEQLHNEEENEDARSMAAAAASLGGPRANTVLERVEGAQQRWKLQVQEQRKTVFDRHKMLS
inactive: [1] -0.085 | [2] -0.078 | [3] 0.081 | [4] 0.006 | [5] -0.081 | [6] -0.178 | [7] -0.007 | [8] 0.052 | [9] 0.04 | [10] 0.036 | [11] -0.026 | [12] -0.026 | [13] 0.029 | [14] -0.197 | [15] -0.012 | [16] -0.026 | [17] -0.049 | [18] 0.014 | [19] 0.048 | [20] -0.093

UBE4A isoform 2 (UniProt Q14139)
Sequence of UniProt Q14139 (Q14139 whole entry, looked up): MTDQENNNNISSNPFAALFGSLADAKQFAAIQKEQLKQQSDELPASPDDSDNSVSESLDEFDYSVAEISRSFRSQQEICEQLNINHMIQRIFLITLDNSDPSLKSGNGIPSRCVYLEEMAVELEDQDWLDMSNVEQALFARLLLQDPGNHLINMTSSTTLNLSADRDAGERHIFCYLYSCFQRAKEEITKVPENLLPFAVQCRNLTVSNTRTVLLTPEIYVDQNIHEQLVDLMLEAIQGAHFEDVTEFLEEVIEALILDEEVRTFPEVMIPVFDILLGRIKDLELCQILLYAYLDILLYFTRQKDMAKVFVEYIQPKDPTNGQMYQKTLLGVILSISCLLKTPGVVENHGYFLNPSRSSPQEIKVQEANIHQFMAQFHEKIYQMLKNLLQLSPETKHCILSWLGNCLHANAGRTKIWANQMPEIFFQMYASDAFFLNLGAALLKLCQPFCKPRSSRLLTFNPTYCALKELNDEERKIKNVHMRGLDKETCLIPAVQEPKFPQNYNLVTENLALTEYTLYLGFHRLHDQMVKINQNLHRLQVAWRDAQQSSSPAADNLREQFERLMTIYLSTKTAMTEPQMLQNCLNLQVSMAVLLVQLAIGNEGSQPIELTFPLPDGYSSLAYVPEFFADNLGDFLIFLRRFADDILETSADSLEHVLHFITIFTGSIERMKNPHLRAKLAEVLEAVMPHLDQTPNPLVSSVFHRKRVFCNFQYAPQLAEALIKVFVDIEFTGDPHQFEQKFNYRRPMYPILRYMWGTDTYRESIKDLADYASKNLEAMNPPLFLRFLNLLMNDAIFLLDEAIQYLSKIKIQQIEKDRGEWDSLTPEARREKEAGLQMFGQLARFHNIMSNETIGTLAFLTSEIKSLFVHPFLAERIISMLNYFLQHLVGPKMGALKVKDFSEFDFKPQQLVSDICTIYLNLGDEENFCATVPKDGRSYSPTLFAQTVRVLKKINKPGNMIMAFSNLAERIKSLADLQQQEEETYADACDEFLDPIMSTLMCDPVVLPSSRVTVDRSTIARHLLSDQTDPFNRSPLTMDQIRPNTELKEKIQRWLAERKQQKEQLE
inactive: [1] 0.037 | [2] -0.023 | [3] -0.003 | [4] 0.008 | [5] -0.003 | [6] -0.024 | [7] -0.056 | [8] -0.073 | [9] 0.022 | [10] 0.016 | [11] 0.036 | [12] -0.275 | [13] 0.069 | [15] 0.006 | [16] -0.076 | [17] 0.037 | [18] 0.117 | [19] -0.023 | [20] -0.172
active: [14] 0.29

WDR46 (UniProt O15213)
Sequence of UniProt O15213 (O15213 whole entry, looked up): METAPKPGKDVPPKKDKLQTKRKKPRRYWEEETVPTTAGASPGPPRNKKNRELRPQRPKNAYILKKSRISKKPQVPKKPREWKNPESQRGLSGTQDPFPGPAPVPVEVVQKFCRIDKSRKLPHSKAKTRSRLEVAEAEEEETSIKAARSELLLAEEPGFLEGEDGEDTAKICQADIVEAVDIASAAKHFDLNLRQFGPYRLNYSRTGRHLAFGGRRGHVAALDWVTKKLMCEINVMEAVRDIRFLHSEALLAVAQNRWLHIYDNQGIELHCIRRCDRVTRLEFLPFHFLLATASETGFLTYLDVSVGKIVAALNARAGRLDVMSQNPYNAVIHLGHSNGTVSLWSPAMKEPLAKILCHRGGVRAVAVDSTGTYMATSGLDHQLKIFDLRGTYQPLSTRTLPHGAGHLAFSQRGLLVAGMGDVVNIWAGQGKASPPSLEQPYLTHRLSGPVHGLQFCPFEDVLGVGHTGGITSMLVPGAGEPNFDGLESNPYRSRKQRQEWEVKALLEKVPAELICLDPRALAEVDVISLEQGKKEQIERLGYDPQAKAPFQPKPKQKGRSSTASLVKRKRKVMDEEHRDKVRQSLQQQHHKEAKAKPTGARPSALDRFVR
inactive: [1] -0.129 | [2] 0.425 | [3] 0.075 | [4] 0.156 | [5] -0.162 | [6] 0.037 | [7] -0.036 | [8] -0.018 | [9] -0.006 | [10] -0.052 | [11] -0.05 | [12] 0.008 | [13] -0.731 | [14] 0.445 | [15] -0.199 | [16] 0.27 | [17] 0.068 | [18] 0.032 | [19] 0.142 | [20] -0.081

TRIM28 (UniProt Q13263)
inactive: [1] 0.015 | [2] -0.017 | [3] 0.046 | [4] -0.031 | [5] -0.087 | [6] 0.003 | [7] 0.002 | [8] -0.03 | [9] -0.005 | [10] 0.033 | [11] -0.001 | [12] 0.046 | [13] 0.048 | [14] -0.068 | [15] 0.027 | [16] -0.033 | [17] 0.13 | [18] 0.039 | [19] -0.036 | [20] -0.007

WDR47 (UniProt O94967)
inactive: [1] 0.057 | [2] -0.014 | [3] -0.006 | [4] -0.071 | [5] 0.21 | [6] -0.029 | [7] -0.001 | [8] 0.061 | [9] -0.007 | [10] 0.077 | [11] -0.024 | [12] 0.048 | [13] 0.024 | [14] -0.003 | [15] 0.109 | [16] 0.09 | [17] -0.052 | [18] -0.011 | [19] -0.034 | [20] 0.025

Source: the supplement of paper PMC10849652
